Experimental data published in the supplement of paper PMC10338343.
± gives the standard deviation. Whole data set: some 6,600 sequences, median “pre-steady-state target cleavage rate” near 0.07, cut for the highest 2% near 0.72. Shown is part of a subset that was picked to be rich in the highest values.

test system: MIWI (PIWIL1) piRISC loaded with Kctd7 piRNA (30 nt); test: pre-steady-state target cleavage rate (min^-1); MIWI and MILI are mouse PIWI proteins and EfPiwi is from a freshwater sponge; tags in brackets are library labels; higher = faster piRNA-guided slicing of the target; settings: guide: Kctd7 piRNA 5'p-UGUUAAUCUCUCAGAGAAGGUGACAGUGAU; auxiliary factor: 500 nM mouse GTSF1
Procedure: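 Cleave-'n-Seq: a library of target RNAs (target site embedded in constant flanks, ACAGCATTCCGCGTTAGTGATATCCG... 5' flank; DNA-blocked outside the site) at 0.1 nM was incubated with 1 nM active mouse MILI or MIWI piRISC (synthetic 5'-monophosphorylated piRNA guide) with or without 500 nM mouse GTSF1 at 33 °C for 1 min to 16 h. Uncleaved targets were sequenced and normalised to non-target controls, and the pooled three trials were fitted to a burst-and-steady-state model to give the pre-steady-state cleavage rate (min^-1; k3 is constrained to at most 1e-4). Sequence is the target site only; target names encode pairing extent (gX:gY) and contiguous / 1-mismatch / 2-mismatch / bulge geometry. Fits with R² ≤ 0 are excluded.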

Sequence	pre-steady-state target cleavage rate
UAGACUGUCAGCUUCUCUGAGAGAUUAACA	0.753 ± 0.05
UUCUCUGUCACCUUCACUGAGAGAUUAACA	0.392 ± 0.021
UAGUGUGUCACCUUCUCUGAGAGAGUAACA	0.394 ± 0.046
UACACUGUCACGAACUCUGAGAGAUUAACA	0.131 ± 0.019
UAGUCUGUCACCUUCUCACAGAGAUUAACA	0.0188 ± 0.0059
UAGUGACAGCCCUUCUCUGAGAGAUUAACA	0.184 ± 0.019
UUCACUGUCACCUUCUCUGAGAGAAAAUGA	0.0429 ± 0.015
UAGACUGUCACCUUCUCUCUGAGAUUAACA	0.0118 ± 0.0026
UUCACUGUCACCUCUCUGAGAGAUUAACA	0.501 ± 0.037
UACACACUCACCUUCUCUGAGAGAUUAACA	0.568 ± 0.044
UAGUGACAGACCUUCUCUGAGAUAUUAACA	0.0437 ± 0.011
UAGUGUGUCACCUUCUCUGAGACUUUAUGA	0.00826 ± 0.0044
UAGACUGUCACCAUCUCUGAGAGAUUAAGA	0.112 ± 0.018
UUCACUGUCAACUUCUCUGAGAGAUUAACA	0.668 ± 0.028
AUCACUGUCACCAUCUCUGUGAGAUUAACA	0.259 ± 0.021
UAGUGACAGUGGAUCUCUGAGAAAUUAACA	< 0.0001
UACACUCACACCUUCUCUGAGAGAUAUUGA	0.0241 ± 0.012
UAGUGACAGUCCCUUCUCUGAGAGAUUAACA	0.611 ± 0.046
AUCACUUGUCACCUUCUCUGAGAGAUUAACA	0.754 ± 0.12
UAGUGACUCACCUUGUCUGUGAGAUUAACA	0.0416 ± 0.0061
UAGUCUGUCACCGUUCUCUGAGAGAUUAACA	0.651 ± 0.041
UAGUGACUGACCUUCUCUGAGAGAUUAUGA	0.00985 ± 0.0048
AUCACUGUCACCUUCACUGAGACAUUAACA	0.252 ± 0.024
UAGACUGUCAGCCUUCUCUGAGAGAUUAACA	0.231 ± 0.024
UUCACUGUCACCUUCUCUGAGAGAAAUACA	0.179 ± 0.038

Sequence	pre-steady-state target cleavage rate
AUCACUGUACACCUUCUCUGAGAGAUUAACA	0.8 ± 0.055
UAGACUGUGCACCUUCUCUGAGAGAUUAACA	0.651 ± 0.048
UACUACUGUCACCUUCUCUGAGAGAUUAACA	0.694 ± 0.032
UAGACUGUUACCUUCUCUGAGAGAUUAACA	0.745 ± 0.039
UAGACUGUCACGUUCUCUGAGUGAUUAACA	0.00628 ± 0.0015
AUCUCUGUCACCUUCUCUCAGAGAUUAACA	0.105 ± 0.0088
UUCACUGGCACCUUCUCUGAGAGAUUAACA	0.728 ± 0.15
UAGUCUGUCUCCAUCUCUGAGAGAUUAACA	0.509 ± 0.034
UAGUGUGUCACCUUCUCUGAGAGUUUAUCA	0.232 ± 0.056
UAGACUGUCAGCUUCUCUGAGAGAUUAAGA	0.0909 ± 0.017
UUCACUGUCACCUUACUCUGAGAGAUUAACA	0.522 ± 0.026
UAGUCUGUCACCUCUCUCUGAGAGAUUAACA	0.481 ± 0.032
UAGUCUGUCACCUUCUGUGAGAGAUAAACA	0.0539 ± 0.0081
UAGACUGUCACCAUUCUCUGAGAGAUUAACA	0.792 ± 0.055
AUCACUGUCACCGUCUCUGAGAGAUUAACA	0.608 ± 0.038
UAGUGACAGACCUUCUCUGUGAGUUUAACA	0.0139 ± 0.0037
UUCACUGCUCACCUUCUCUGAGAGAUUAACA	0.669 ± 0.044
UAGAGUGUCACCAUCUCUGAGAGAUUAACA	0.741 ± 0.045
UUCACUGCCACCUUCUCUGAGAGAUUAACA	0.611 ± 0.023
UAGACUGUCACUUUCUCUGAGAGAUUAACA	0.8 ± 0.043
AUCACUCGUCACCUUCUCUGAGAGAUUAACA	0.747 ± 0.043
UAGUGACUGACCUUCUCUGAGAGAUUAACA	0.363 ± 0.037
AUCACUGUCACCUUCUCUGACAGAUUAUCA	0.0262 ± 0.0092
UAGUCUCUCACCUUCUGUGAGAGAUUAACA	0.00482 ± 0.0046
UAGUCAGUCACCUUCUCUGAGAGAUUAACA	0.722 ± 0.034

Sequence	pre-steady-state target cleavage rate
UAGUGACUCACGAUCUCUGAGAGAUUAACA	0.00958 ± 0.0018
AUCACUAGUCACCUUCUCUGAGAGAUUAACA	0.724 ± 0.04
UACACUGUCAACCUUCUCUGAGAGAUUAACA	0.193 ± 0.016
UAGUGUGUCACGAACUCUGAGAGAUUAACA	0.0752 ± 0.0083
UAGUGUGUCACCUUCUCUGAGAGAUUAUCA	0.219 ± 0.026
AUCACUGUCACCUAGACUGAGAGAUUAAGA	0.0119 ± 0.0058
UACACUGUCACCUCCUCUGAGAGAUUAACA	0.731 ± 0.026
UAGUGACUCACCCUCUCUGAGAGAUUAACA	0.415 ± 0.045
UAGUGAGUCACCUUCUCUGAGAGAUUAUGA	0.088 ± 0.019
UAGUCUCUCACCUUCUCUGUGAGAUUAACA	0.2 ± 0.015
UAGACUGUCACCUUCUCUGAGAGAUUAAA	0.141 ± 0.018
UUGACUGUCACCUUCUCUGAGAGAUUAACA	0.777 ± 0.042
AUCACUGUAACCUUCUCUGAGAGAUUAACA	0.651 ± 0.03
AUCACCUGUCACCUUCUCUGAGAGAUUAACA	0.742 ± 0.05
UUCGACUGUCACCUUCUCUGAGAGAUUAACA	0.859 ± 0.06
UUCAGUGUCACCUUCUCUGAGAGAUUUUGA	0.161 ± 0.043
UACACUGUUACCUUCUCUGAGAGAUUAACA	0.441 ± 0.024
AACACUGUCACGUUCUCUGAGAGAUUAACA	0.71 ± 0.035
UUCACUGUCAACCUUCUCUGAGAGAUUAACA	0.271 ± 0.019
AUCUCUGUCACCUUCUCUGAGAGAUUAACA	0.713 ± 0.032
UACACUCUCACCUUCACUGAGAGAUUAACA	0.256 ± 0.02
UUCAGCUGUCACCUUCUCUGAGAGAUUAACA	0.681 ± 0.037
UUCACUGGUCACCUUCUCUGAGAGAUUAACA	0.652 ± 0.034
